EWS-Fli block = inhibitors of EWS/Fli oncoprotein transcriptional activity; A673 NR0B1-luciferase reporter, viability-normalised; inhibition, % at 12.6 µM; 350,000 tested, 0.67% active; AID 651661;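 active means mean inhibition of at least 50% after viability correction, with every replicate also passing that limit; inconclusive means mean reaches 50% but only one of two replicates passes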;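 further: firefly luciferase signal divided by Alamar Blue viability fluorescence both relative to DMSO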
HIV Env fusion = inhibitors of HIV Env-mediated cell fusion; HeLa-JRFL Env/CEM21 cell fusion, luciferase; inhibition, % at 12.3 µM; 360,000 tested, 1.1% active; AID 651610;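 active means mean replicate inhibition score of at least 50 and every replicate individually at or above 50; inconclusive means only one of the two criteria met; inactive means mean below 50 and not all replicates reaching 50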;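 further: 0% = plate neutral controls and 100% = maraviroc near 300 nM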
GAA850 FXN act = increases GAA850 frataxin promoter reporter activity. AID 540364. activation, % at 6 µM. 360,000 tested, 0.56% active. HEK293 lucGAA850 FXN promoter luciferase reporter, 24 h; percent of 10 µM SAHA response;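 active means activation above the average of all compounds screened plus 3 SD, cutoff fixed separately per campaign, cut at about 7.5% in these data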;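 further: 0% = DMSO wells and 100% = 10 µM SAHA wells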
PAX8 reporter = lowers PAX8-driven luciferase in RMG-I cells. 360,000 tested, 1.2% active. inhibition, % at 12.6 µM. RMG-I TPO-luciferase reporter, SteadyGlo, 24 h. AID 652154;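 active means mean replicate inhibition at least 60% with every replicate also reaching 60%; inconclusive means only one of the two criteria is met; inactive means mean below 60% and not all replicates reaching 60%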;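 further: luciferase light reporting Pax8 driven TPO promoter activity; plate controls were median of neutral control wells for no effect and mitoxantrone controls for full effect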
CFTR F508del cor = correctors of CFTR F508del function in bronchial epithelial cells; CFBE cells, YFP halide quenching; stimulated with forskolin plus potentiator P3; % fluorescence drop versus neutral controls; 350,000 tested, 0.36% active; activity (quench increase), % at 7.58 µM;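 active means mean added fluorescence quench of at least 8% versus neutral control, with both replicates also reaching 8%; inconclusive means only one of the mean or replicate conditions met; inactive means mean below 8% and not both replicates reaching 8%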;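 further: cells transiently co-express mutant CFTR-F508del with the halide-sensitive YFP; corrector assay measuring rescue of mutant channel to the surface after 24 h compound exposure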
The depositor's hits bear a star; ? = inconclusive; nt = not tested or not shown; ! = not active in a repeat; [ ] = dose if it differs, or a comment. A selection: hits, their analogues and other compounds. The true share with any hit is near 2.5%.

SMILES	EWS-Fli block	HIV Env fusion	GAA850 FXN act	PAX8 reporter	CFTR F508del cor
C[C@@H]1CN([C@H](C)CO)C(=O)c2cc(NC(=O)Nc3ccc4c(c3)OCO4)ccc2O[C@@H](C)CCCCO[C@@H]1CN(C)Cc1ccc(C(F)(F)F)cc1	0	?	nt	66*	-3
S=c1nc[nH]c2nc[nH]c12	36	-230	1	75*!	3
CC(=O)Nc1c(Br)cc2c(c1Br)Cc1cc(Br)ccc1-2	10	-167	2	0	4
CC(=O)NC(c1ccccc1)c1cc(Cl)c2cccnc2c1O (stereo not drawn)	21	16	-4	85*	3
COc1cccc(S(=O)(=O)N(C)C[C@@H]2Oc3cc(C4=CCCCC4)ccc3S(=O)(=O)N([C@@H](C)CO)C[C@@H]2C)c1	17	55*[16.7 µM]	nt	?	-4
CO[C@@H]1CN(C)C(=O)c2ccc(NC(=O)c3ccccc3F)cc2OC[C@H](C)N(CC2CCOCC2)C[C@H]1C	3	nt	nt	1	3
CC1(C(=O)NCc2ccccc2)Cc2c(-c3cccc(C(F)(F)F)c3)ccnc2O1 (stereo not drawn)	-3	-33	-2	0	1
COc1ccc2nc(Nc3nc(CSc4nc5ccccc5[nH]4)cc(=O)[nH]3)nc(C)c2c1	nt	86*	1	29	nt
O=C(O)C[C@H]1C[C@@H]2c3cc(NC(=O)c4cccnc4)ccc3O[C@@H]2[C@H](CO)O1	-6	nt	nt	nt	-1
O=[N+]([O-])c1cccc(NC(=S)Nc2nc(-c3ccccc3Cl)cs2)c1	7	97*	-2	34	3
Cc1ccc(S(=O)(=O)NC[C@@H]2CC[C@@H]3[C@@H](CN3Cc3ccccc3C(=O)O)O2)cc1	-1	nt	nt	nt	2
CCCCCCCCCC(=O)N/N=C(\C)c1cccnc1	nt	-5	-1	4	nt
COc1ccc2c3c([nH]c2c1)[C@H](CO)N(C(=O)CN(C)C)CC31CCN(CC2CCOCC2)CC1	-12	nt	nt	nt	-1
COc1ccc(OCC(=O)Nc2ccc(N3CCOCC3)c(Cl)c2)cc1	nt	-21	0	nt	nt
CCCC(=O)N1CC2(C1)CN(C(=O)CN1CCOCC1)[C@@H](CO)c1c2c2ccc(OC)cc2n1C	-4	-4[16.7 µM]	nt	nt	0
C[C@H](CO)N1C[C@H](C)[C@H](CN(C)S(=O)(=O)c2cn(C)cn2)Oc2ccc(NC(=O)CCN3CCOCC3)cc2C1=O	4	nt	nt	nt	0
COc1ccc(CN(C)C[C@@H]2OCCCC[C@@H](C)Oc3ccc(NC(=O)Nc4ccc(F)cc4)cc3C(=O)N([C@H](C)CO)C[C@H]2C)cc1	8	-33[16.7 µM]	nt	73*	-1
Cc1ccc(S(=O)(=O)N2CCCCC2)cc1NC(=O)Cc1c[nH]c2ccccc12	19	nt	1	153*	2
COc1ccc(/C=C/c2ccc3cccc(O)c3n2)c(OC)c1OC	-27	-356	8.9*	-10	-2
COc1ccc(S(=O)(=O)Nc2ccc3c(c2)C(=O)N([C@@H](C)CO)C[C@H](C)[C@@H](CN(C)Cc2ccc(Cl)c(Cl)c2)OCCCC[C@@H](C)O3)cc1	49	?	nt	71*	7
Cc1cccc(N(CC(O)CON=C2c3ccccc3-c3ccccc32)S(C)(=O)=O)c1 (stereo not drawn)	nt	65*	1	nt	nt
COc1cc(/C=C/[N+](=O)[O-])ccc1OC(=O)/C=C/c1ccc(F)cc1	27	-34	8.7*	5	-4
C[C@@H]1CCCCO[C@H](CN(C)Cc2ccc(C(F)(F)F)cc2)[C@@H](C)CN([C@@H](C)CO)C(=O)c2cc(NS(C)(=O)=O)ccc2O1	9	0[16.7 µM]	nt	17	5
COc1ccc(NC(=O)N(C)C[C@@H]2Oc3c(NS(=O)(=O)c4cccs4)cccc3C(=O)N([C@H](C)CO)C[C@@H]2C)cc1	2	nt	nt	nt	-1
COc1ccc(NC(=O)N2CCC3(CC2)CN(C(=O)C2CCC2)[C@H](CO)c2c3c3ccc(OC)cc3n2C)cc1	3	nt	nt	nt	-2
CCOC1=C2CN(S(=O)(=O)c3ccc(C)cc3)CC[C@@H]2N(S(=O)(=O)c2ccc(C)cc2)[C@H](c2ccccc2)C1	5	-19	nt	-19	12*
CON(C)c1nc(OCCNC(=O)COc2ccc(Cl)cc2C)nc(N(C)C)n1	nt	163*	6	6	nt
CC[C@]12c3[nH]c4ccc(Cl)cc4c3CCN1C(=O)[C@@H](CC(=O)NCC13CC4CC(CC(C4)C1)C3)C[C@@H]2C(=O)N1CCN(C(=O)C2CC2)CC1	-4	58*	6	48	-2
O=C(N=Nc1c(O)[nH]c2ccc(Br)cc12)c1ccco1	-23	-10	2	-42	1
COc1ccccc1S(=O)(=O)N1C[C@@H]2N[C@H](C1)C2c1ccc(-c2cccc(F)c2)cc1 (stereo partly drawn)	-4	nt	nt	6	-4

Screening results as filed in PubChem.
